The results in this text go back to PubChem BioAssay (NCI).

Common to all, as to assay: NCI-60 one-dose screen, 48 h (100 = growth as untreated, 0 = no growth, -100 = all killed)
What all share (settings): 10 µM unless noted

The subject of assay [1] is T-47D breast.
Assay [2] has as its system BT-549 breast.
In assay [3] the test system is MDA-MB-435 melanoma.
Assay [4] has as its system SW-620 colon.
Assay [5] has as its system MCF7 breast.
Assay [6] deals with HCT-116 colon.
Assay [7] concerns HCC-2998 colon.
The test system of assay [8] is KM12 colon.

Compounds without any hit were thinned out: in the full panel of roughly 83,000, 20% have a hit.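 Treatment: one concentration, 48 hours, 96-well format. Scoring: percent growth, with anything below 10 considered active.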 Unmarked numbers belong to inactive results. The source made the active and inactive calls.

With `COc1ccccc1CNc1c2ccccc2nc2ccccc12`, the growth in assay [1] was 46.2%; in assay [2], 77%; in assay [3], 42.6%; in assay [4], 22.1%; in assay [5], 16.8%; in assay [6], 12.7%. The growth in assay [7] is 38.8%; in assay [8] it was 32.9%.

Consider `COc1ccc(OC)c(Nc2nnc(-c3ccc(O)c(OC)c3)o2)c1`, for which the growth is 43.9% in assay [1]; 79.4% in assay [2]; 85% in assay [3]; 78.6% in assay [4]; 77.7% in assay [5]; 63.8% in assay [6]. Further, the growth in assay [7] is 90.6%; in assay [8], 20.4%.

On to `CN(C)CC1CCC(CN(C)C)C1=O` (stereo not given), for which the growth is 106% in assay [1]; 110% in assay [2]; 121% in assay [3]; 86.9% in assay [4]; 93.7% in assay [5]; 93.9% in assay [6]. Besides, the growth in assay [7] was 114%; in assay [8], 115%.

In the case of `COc1ccccc1NC(=O)N=Nc1c(O)[nH]c2ccccc12`, the growth in assay [1] is 68.6%; in assay [2], 97.9%; in assay [3], 91%; in assay [4], 84.4%; in assay [5] it was 59%; in assay [6], 93%. Also, the growth in assay [7] was 94.4%; in assay [8], 94.8%.

Regarding `O=C(Cn1cc(CSc2nc3ccccc3o2)nn1)Nc1ccc(F)cc1F`, the growth in assay [1] is 116%; in assay [2] it was 113%; in assay [3] it was 114%; in assay [4] it was 112%; in assay [5] it was 92.5%; in assay [6] it was 109%. For the same molecule, the growth in assay [7] is 111%; in assay [8] it was 116%.

In the case of `Cc1cn(-c2cc(NC(=O)c3cncc(C#Cc4cnc(N)c5ncccc45)c3)cc(C(F)(F)F)c2)cn1`, the growth in assay [1] is 83.6%; in assay [2] it was 75.3%; in assay [3] it was 55.5%; in assay [4], 62.6%; in assay [5], 73.9%; in assay [6], 35.6%. The growth is 79.8% in assay [7] and 25% in assay [8].

As to `CSc1nc2ncc([N+](=O)[O-])c(=O)n2[nH]1`, the growth was 99.8% in assay [1]; 104% in assay [2]; 100% in assay [3]; 101% in assay [4]; 96.5% in assay [5]; 105% in assay [6]. Moreover, the growth in assay [7] was 107%; in assay [8], 103%.

Take `Cc1nc2sc(C(=O)Nc3ccc(Br)cc3)c(N)c2cc1C(O)c1ccccc1` (stereo not given): the growth in assay [1] was 45.6%; in assay [2], 71.1%; in assay [3], 1.03% (active); in assay [4], 45.8%; in assay [5], 33.8%; in assay [6], 29.9%. Further, the growth was 76.5% in assay [7] and 49.2% in assay [8].

For the molecule `COc1cc2c(cc1OCCCN1CCN(CCCOc3cc4c(cc3OC)C(=O)N3CCC[C@H]3C=N4)CC1)C=CC(C)(C)O2`, the growth in assay [1] was -55.2% (active); in assay [2] it was -100% (active); in assay [3] it was -72.9% (active); in assay [4], -100% (active); in assay [5], -100% (active); in assay [6] it was -96% (active). The growth in assay [7] is -82.1% (active); in assay [8], -82% (active).

Take `NC(=O)C(=O)c1ccccc1NC=O`: the growth is 106% in assay [1]; 107% in assay [2]; 101% in assay [3]; 101% in assay [4]; 99.5% in assay [5]; 93.1% in assay [6]. Also, the growth in assay [7] is 107%; in assay [8] it was 98.6%.

With `CN1C(=O)/C(=C\c2c(Cl)cccc2Cl)c2ccccc21`, the growth in assay [1] was 90.3%; in assay [2], 98.7%; in assay [3] it was 7.16% (active); in assay [4] it was 66.3%; in assay [5] it was 68.7%; in assay [6], 91.9%. For the same molecule, the growth was 80.4% in assay [7] and 62.3% in assay [8].

Consider `NC(=O)c1cc(I)ccc1NC(=O)/C=C/c1ccccc1`, for which the growth is 122% in assay [1]; 61.5% in assay [2]; -30.5% (active) in assay [3]; 9.63% (active) in assay [4]; 2.18% (active) in assay [5]; 8.52% (active) in assay [6]. Also, the growth was -62.3% (active) in assay [7] and 8.98% (active) in assay [8].

Turning to `Nc1n[nH]c2cccc(C#Cc3cccc(NC(=O)c4cc(F)cc(C(F)(F)F)c4)c3)c12`, the growth in assay [1] is 67.3%; in assay [2], 79.6%; in assay [3], 71.2%; in assay [4], 62.5%; in assay [5] it was 68.4%; in assay [6], 29.9%. In addition, the growth is 70.8% in assay [7] and 83.3% in assay [8].

On to `O=C(Nc1cccc(Cl)c1)Nc1cccc(Cn2c(=O)[nH]c3ccc(Oc4ncccn4)cc3c2=O)c1`, for which the growth in assay [1] is 16.3%; in assay [2], 48%; in assay [3] it was 42.6%; in assay [4], 72.3%; in assay [5], 35.8%; in assay [6], 22.9%. Further, the figures for the growth in assay [7] and in assay [8] were 69.7% and 29.5%, respectively.

In the case of `CC(=O)/C(=C\c1c(-c2ccccc2)[nH]c2ccccc12)S(C)(=O)=O`, the growth in assay [1] was 1.27% (active); in assay [2] it was 4.06% (active); in assay [3], -42.7% (active); in assay [4] it was 13.7%; in assay [5], 6.97% (active); in assay [6], 21.2%. Moreover, the growth was 36.8% in assay [7] and 4.04% (active) in assay [8].
